Data taken from PubChem BioAssay (NCATS).
Inconclusive results are not listed. Activity calls are given as the source filed them. Unless noted, the call rests on the fitted dose curve; in most records, active means well fitted curve in the direction sought with a large enough effect; inconclusive means small, poorly fitted or top-dose-only effect, or another doubt; inactive means no such curve, though single readings can be large; an effect the other way counts as inactive or inconclusive.

Experiments:
[1] = molecular target: Lysosomal acid glucosylceramidase (Homo sapiens) (UniProt P04062); experiment: Glucocerebrosidase-p2 (AID 348; in the data active means potency below about 10 µM; further: potency means the concentration at half of the fitted maximal effect); details: purified GBA, blue fluorogenic substrate, 40 min
Sequence of Lysosomal acid glucosylceramidase (Homo sapiens) (P04062 whole entry, looked up): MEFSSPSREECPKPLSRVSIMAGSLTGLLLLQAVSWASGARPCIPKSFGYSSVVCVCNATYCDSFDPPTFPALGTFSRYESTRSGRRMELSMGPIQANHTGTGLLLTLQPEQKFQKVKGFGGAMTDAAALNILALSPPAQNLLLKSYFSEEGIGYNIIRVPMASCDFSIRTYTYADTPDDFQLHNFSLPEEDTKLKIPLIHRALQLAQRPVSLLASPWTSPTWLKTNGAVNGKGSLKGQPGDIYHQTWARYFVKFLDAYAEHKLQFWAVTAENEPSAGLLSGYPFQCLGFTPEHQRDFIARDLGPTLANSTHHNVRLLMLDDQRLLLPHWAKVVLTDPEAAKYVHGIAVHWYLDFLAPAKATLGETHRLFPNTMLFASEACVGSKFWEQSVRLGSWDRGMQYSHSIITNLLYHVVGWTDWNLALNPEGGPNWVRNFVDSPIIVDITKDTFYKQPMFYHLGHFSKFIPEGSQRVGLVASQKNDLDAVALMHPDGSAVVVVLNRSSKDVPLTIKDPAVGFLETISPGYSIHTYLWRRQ
Outline: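 Normal human glucocerebrosidase (0.2 nM) with blue fluorogenic substrate (80 uM final) in citrate/phosphate pH 5.9 with 10mM sodium taurocholate, 0.01% tween-20; 40 min RT, NaOH/glycine stop; fluorescence Ex 365/Em 440; AC50 from a titration from 0.6 nM upwards.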

[2] = AP1 Signaling Pathway (AID 357; active means well fitted curve in either direction with a large enough effect, not every such curve was filed as active;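 further: ME-180 reporter cells stimulated with EGF at its EC50 level; on the % scale 0 is the no-effect control and ±100 the full control effect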); details: ME-180 AP-1-bla reporter, EGF-induced, beta-lactamase ratio, 5 h; at 7.69 µM (top of the series) unless noted
Outline: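 Titration-series screen for positive or negative modulators of EC50 EGF-induced signaling in ME-180 cells carrying an AP-1-driven beta-lactamase reporter. After 5 hours at 37 degrees Celsius, CCF4 460nm/530nm emission ratio gave %Activity; AC50 values derived.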

[3] = molecular target: Cytochrome P450 1A2 (Homo sapiens) (UniProt P05177); experiment: p450-cyp1a2 (AID 410; calls by dose curve; further: potency means the concentration at half of the fitted maximal effect); details: recombinant CYP1A2, luciferin-ME demethylation, luminescence; series mostly up to 57 µM
Sequence of Cytochrome P450 1A2 (Homo sapiens) (P05177 whole entry, looked up): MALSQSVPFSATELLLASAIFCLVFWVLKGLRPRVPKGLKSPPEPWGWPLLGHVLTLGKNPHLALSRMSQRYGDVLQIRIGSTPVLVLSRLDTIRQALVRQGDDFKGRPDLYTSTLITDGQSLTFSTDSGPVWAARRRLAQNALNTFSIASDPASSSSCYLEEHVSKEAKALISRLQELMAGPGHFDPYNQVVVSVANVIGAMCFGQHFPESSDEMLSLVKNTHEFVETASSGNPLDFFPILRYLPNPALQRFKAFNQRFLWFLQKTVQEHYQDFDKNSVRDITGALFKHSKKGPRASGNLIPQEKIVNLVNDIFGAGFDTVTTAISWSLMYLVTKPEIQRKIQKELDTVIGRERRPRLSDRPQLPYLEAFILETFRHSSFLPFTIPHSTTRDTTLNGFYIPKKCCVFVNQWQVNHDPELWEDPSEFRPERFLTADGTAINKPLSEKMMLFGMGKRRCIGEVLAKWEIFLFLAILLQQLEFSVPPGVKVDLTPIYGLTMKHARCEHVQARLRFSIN
Outline: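 Luminescent demethylation readout: Luciferin-ME (100uM, equal to Km) turned over by 20nM CYP1A2 for 60 min at room temperature after NADPH regeneration addition, following 10 min compound preincubation. Normalization used 57 uM furafylline as full inhibition.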

[4] = NFAT Signaling Pathway (AID 444; active means well fitted curve in either direction with a large enough effect, not every such curve was filed as active;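 further: carbachol stimulus at about its EC50 of 1 µM final; on the % scale 0 is the no-effect control and ±100 the full control effect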); details: Jurkat NFAT-bla M1, carbachol, beta-lactamase ratio, 5 h; at 7.69 µM (top of the series) unless noted
Outline: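 Jurkat cells with NFAT-driven β-lactamase reporter and co-expressed M1 receptor, stimulated with carbachol (final 1 uM, ~EC50), compound titration, 5 h at 37 °C. CCF4 loaded 1 h at RT; 460/530 nm ratio gave %activity and AC50.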

[5] = Stat Signaling Pathway (AID 446; active means well fitted curve in either direction with a large enough effect, not every such curve was filed as active;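 further: ME-180 cervical cancer cells given 40 pM IL-6 alongside compound; SIE-controlled beta-lactamase reporter measured as 460/530 nm FRET emission ratio; on the % scale 0 is the no-effect control and ±100 the full control effect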); details: ME-180 (cervical carcinoma) SIE beta-lactamase reporter, IL-6 stimulated, 5 h; at 7.69 µM (top of the series) unless noted
Outline: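 FRET read-out (405 nm excitation, 460/530 nm emission) of a beta-lactamase reporter under a STAT-inducible element in ME-180 cervical carcinoma cells. Cells with compound receive 40 pM IL-6 for 5 h. Values are normalised to AC90 stimulation and AC90 JAK-inhibitor controls.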

[6] = molecular target: Glucocorticoid receptor (Homo sapiens) (UniProt P04150); experiment: GR-GFP Redistribution (AID 450;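 active means compounds whose dose series gives a full or clear partial fitted curve of increased nuclear translocation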; further: potency means the concentration at half of the fitted maximal effect); details: U2OS GR-GFP nuclear translocation, laser cytometry, 2 h
Sequence of Glucocorticoid receptor (Homo sapiens) (P04150 whole entry, looked up, the tested form may be a part): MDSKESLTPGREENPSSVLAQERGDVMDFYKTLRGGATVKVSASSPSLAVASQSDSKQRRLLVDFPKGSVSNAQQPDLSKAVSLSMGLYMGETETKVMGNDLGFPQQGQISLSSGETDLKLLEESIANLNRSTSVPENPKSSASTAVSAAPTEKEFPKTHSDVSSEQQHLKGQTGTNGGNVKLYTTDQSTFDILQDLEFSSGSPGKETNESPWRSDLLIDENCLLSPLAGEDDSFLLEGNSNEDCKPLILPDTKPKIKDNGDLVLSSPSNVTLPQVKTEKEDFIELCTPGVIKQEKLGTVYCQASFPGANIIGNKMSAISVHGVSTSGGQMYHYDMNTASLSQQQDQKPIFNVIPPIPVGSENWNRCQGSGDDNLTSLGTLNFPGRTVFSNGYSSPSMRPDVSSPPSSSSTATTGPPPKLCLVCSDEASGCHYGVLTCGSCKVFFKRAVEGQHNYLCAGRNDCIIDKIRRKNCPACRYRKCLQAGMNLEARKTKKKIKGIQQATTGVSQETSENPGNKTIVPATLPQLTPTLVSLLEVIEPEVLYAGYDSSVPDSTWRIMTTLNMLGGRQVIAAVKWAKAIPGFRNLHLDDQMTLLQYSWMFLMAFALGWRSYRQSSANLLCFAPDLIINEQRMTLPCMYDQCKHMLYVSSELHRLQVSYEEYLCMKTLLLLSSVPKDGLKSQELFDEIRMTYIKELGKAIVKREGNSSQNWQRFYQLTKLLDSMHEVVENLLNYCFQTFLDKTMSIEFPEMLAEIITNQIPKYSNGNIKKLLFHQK

[7] = molecular target: Glucocorticoid receptor (Homo sapiens) (UniProt P04150); experiment: GR-EFC Redistribution (AID 451; calls by dose curve; further: potency means the concentration at half of the fitted maximal effect); details: CHO-K1 GR-EFC translocation, beta-gal luminescence, 2 h
Outline: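 CHO-K1 cells expressing nuclear EA and GR-ED fragments of b-gal; compounds titrated up to 46 uM final, 2 h at 37 C. GR nuclear translocation read as complemented b-gal luminescence after 1 h RT detection.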

[8] = molecular target: Mitogen-activated protein kinase 10 (Mus musculus) (UniProt Q61831); experiment: JNK3 AlphaScreen Assay (AID 530; active means well fitted curve in either direction with a large enough effect, not every such curve was filed as active;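 further: kinase came from lysate of stimulated human HepG2 cells; signal reports phosphorylation of biotinylated GST-cJun 1-79 at Ser73 with 10 µM ATP; on the % scale 0 is the no-effect control and ±100 the full control effect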); details: JNK3 lysate, c-Jun phosphorylation; series mostly up to 57.1 µM
Outline: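 Activity was read by AlphaScreen after JNK3-containing HepG2 lysate (cytokine pre-activated) phosphorylated biotinylated GST-cJun with 10 uM ATP at room temperature. Phospho-Ser73 cJun antibody with Protein-A acceptor beads provided detection.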

[9] = molecular target: 3',5'-cyclic-AMP phosphodiesterase 4B (Homo sapiens) (UniProt Q07343); experiment: qHTS Assay for Inhibitors of PDE-IV (AID 607; active means well fitted activation curve with a large enough effect in the main read-out, with a control signal flat, not every such curve was filed as active; further: % of control where 0% means no effect); details: HEK293 ACTOne CNG channel cells, membrane potential fluorescence; series mostly up to 22.9 µM
Sequence of 3',5'-cyclic-AMP phosphodiesterase 4B (Homo sapiens) (Q07343 whole entry, looked up): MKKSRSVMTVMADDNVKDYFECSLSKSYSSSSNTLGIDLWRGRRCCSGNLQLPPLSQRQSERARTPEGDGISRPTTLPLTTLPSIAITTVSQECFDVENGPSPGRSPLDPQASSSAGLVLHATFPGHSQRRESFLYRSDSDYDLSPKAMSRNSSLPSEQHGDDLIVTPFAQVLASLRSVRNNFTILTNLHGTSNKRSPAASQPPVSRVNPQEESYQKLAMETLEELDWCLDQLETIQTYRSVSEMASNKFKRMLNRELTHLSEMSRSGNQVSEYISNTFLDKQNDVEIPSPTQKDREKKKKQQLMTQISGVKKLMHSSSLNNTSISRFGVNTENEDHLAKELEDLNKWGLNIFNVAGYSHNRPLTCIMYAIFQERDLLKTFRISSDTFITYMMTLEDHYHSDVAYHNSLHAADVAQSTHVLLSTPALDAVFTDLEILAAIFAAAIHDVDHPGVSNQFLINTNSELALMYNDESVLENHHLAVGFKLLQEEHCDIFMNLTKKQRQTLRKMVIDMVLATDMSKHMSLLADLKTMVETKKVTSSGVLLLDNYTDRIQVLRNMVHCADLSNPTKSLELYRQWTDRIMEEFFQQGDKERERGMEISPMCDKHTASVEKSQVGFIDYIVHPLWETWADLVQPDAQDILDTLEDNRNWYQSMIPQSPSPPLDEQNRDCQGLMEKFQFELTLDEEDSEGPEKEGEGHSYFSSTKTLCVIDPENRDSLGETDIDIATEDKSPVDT
Outline: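 Cell-based read-out of cAMP via a modified cyclic nucleotide-gated channel and membrane potential dye (535/590 nm) in HEK293 cells expressing PDE4 endogenously. Compounds tested up to 22.9 uM final; 100 uM RO 20-1724 reference.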

[10] = molecular target: Cytochrome P450 3A4 (Homo sapiens) (UniProt P08684); experiment: qHTS Assay for Activators of Cytochrome P450 3A4 (AID 885); details: recombinant CYP3A4, Luciferin-PPXE luminescence, 60 min; series mostly up to 57.1 µM; further: nearly all actives have a fitted effect of over 65% in size
Sequence of Cytochrome P450 3A4 (Homo sapiens) (P08684 whole entry, looked up): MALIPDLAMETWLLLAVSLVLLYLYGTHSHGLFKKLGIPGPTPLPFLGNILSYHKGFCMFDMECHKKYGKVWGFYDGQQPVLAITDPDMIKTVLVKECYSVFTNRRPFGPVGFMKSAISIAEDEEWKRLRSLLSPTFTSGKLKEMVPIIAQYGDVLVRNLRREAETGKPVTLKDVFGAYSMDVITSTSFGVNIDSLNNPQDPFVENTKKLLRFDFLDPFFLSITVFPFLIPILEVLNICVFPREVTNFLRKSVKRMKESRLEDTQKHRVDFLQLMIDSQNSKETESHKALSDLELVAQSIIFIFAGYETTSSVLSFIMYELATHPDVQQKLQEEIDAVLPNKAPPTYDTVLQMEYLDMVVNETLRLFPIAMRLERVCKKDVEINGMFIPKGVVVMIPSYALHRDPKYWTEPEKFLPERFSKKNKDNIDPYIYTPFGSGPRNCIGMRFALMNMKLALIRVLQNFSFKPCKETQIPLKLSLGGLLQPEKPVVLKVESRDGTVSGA
Outline: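 Luminescent readout of luciferin formed from 25 uM Luciferin-PPXE (KM level) by 20 nM CYP3A4 in 200 mM KPO4, with 60 min NADPH-driven reaction at room temperature after 10 min compound exposure. Ketoconazole (57 uM) defined 100% inhibition.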

[11] = molecular target: Cytochrome P450 2C19 (Homo sapiens) (UniProt P33261); experiment: qHTS Assay for Inhibitors and Substrates of Cytochrome P450 2C19 (AID 899); details: recombinant CYP2C19, luciferin-H EGE luminescence; series mostly up to 57.1 µM; further: potency means the concentration at half of the fitted maximal effect; nearly all actives have a fitted effect of over 60% in size
Sequence of Cytochrome P450 2C19 (Homo sapiens) (P33261 whole entry, looked up): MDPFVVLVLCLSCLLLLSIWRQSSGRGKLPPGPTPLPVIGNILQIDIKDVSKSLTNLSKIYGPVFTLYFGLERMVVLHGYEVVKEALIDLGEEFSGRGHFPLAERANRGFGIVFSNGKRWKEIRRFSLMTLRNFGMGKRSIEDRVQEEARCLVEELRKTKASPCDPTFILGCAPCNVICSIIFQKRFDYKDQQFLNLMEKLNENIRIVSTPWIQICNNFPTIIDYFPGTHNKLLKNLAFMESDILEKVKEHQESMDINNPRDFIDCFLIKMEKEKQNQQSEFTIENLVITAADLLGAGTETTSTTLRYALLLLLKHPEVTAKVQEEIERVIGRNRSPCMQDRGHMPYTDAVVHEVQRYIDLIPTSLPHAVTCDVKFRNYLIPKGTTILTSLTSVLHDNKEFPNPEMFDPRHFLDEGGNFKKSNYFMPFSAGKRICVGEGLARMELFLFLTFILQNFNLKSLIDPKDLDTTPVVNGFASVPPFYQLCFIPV
Outline: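 5 nM human CYP2C19 with 10uM Luciferin-H EGE (at KM) in 50mM KPO4, compound preincubated 10 min at 37C, then NADPH regeneration for 60 min at 37C. Luciferin read by luminescence after detection reagent; normalized to 57uM ketoconazole as full inhibition.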

[12] = molecular target: Dual specificity protein kinase CLK4 (Homo sapiens) (UniProt Q9HAZ1); experiment: qHTS Assay for Inhibitors of CDC-like Kinase 4 (Kinase-Glo Assay) (AID 1770); details: recombinant Clk4, Kinase-Glo ATP depletion luminescence; series mostly up to 66.7 µM; further: nearly all actives have a fitted effect of over 65% in size; further: potency means the concentration at half of the fitted maximal effect
Sequence of Dual specificity protein kinase CLK4 (Homo sapiens) (Q9HAZ1 whole entry, looked up): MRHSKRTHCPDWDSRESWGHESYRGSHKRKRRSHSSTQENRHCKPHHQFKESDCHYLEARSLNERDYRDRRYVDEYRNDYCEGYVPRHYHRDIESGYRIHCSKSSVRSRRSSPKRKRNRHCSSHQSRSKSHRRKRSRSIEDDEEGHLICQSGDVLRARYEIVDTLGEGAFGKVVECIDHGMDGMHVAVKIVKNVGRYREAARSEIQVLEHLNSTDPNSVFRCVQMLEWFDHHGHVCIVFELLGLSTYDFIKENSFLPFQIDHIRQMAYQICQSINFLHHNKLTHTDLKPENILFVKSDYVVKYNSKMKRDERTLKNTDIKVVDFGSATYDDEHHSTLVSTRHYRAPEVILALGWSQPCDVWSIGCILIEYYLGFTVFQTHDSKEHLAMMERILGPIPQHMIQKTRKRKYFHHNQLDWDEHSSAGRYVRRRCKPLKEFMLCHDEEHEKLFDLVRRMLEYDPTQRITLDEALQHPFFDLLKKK
Outline: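 Recombinant human Clk4 (25 nM) phosphorylated RS repeat peptide (100 uM) with 1 uM ATP in Tris pH 7.5/MgCl2/EGTA/DTT/Triton buffer for 4.5 h at room temperature. Residual ATP was quantified by Kinase-Glo luciferase luminescence.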

[13] = molecular target: Dual specificity protein kinase CLK4 (Homo sapiens) (UniProt Q9HAZ1); experiment: qHTS Assay for Inhibitors of CDC-like Kinase 4 (ADP-FP Assay) (AID 1795); details: Transcreener ADP fluorescence polarization; series mostly up to 50 µM; further: on the % scale 0 is the no-effect control and ±100 the full control effect; nearly all actives have a fitted effect of over 60% in size
Outline: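 Recombinant human Clk4 (6.25 nM) phosphorylated RS repeat peptide (100 uM) with 1 uM ATP in Tris pH 7.5/MgCl2/EGTA/DTT/Triton buffer for one hour. ADP was quantified by Transcreener competitive fluorescence polarization against an ADP calibration curve.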

[14] = molecular target: Ubiquitin carboxyl-terminal hydrolase 1 (Homo sapiens) (UniProt O94782); experiment: Inhibitors of USP1/UAF1: Pilot qHTS (AID 504865); details: purified USP1/UAF1, Ub-rhodamine cleavage fluorescence; series mostly up to 54.9 µM; further: nearly all actives have a fitted effect of over 35% in size; further: potency means the concentration at half of the fitted maximal effect
Sequence of Ubiquitin carboxyl-terminal hydrolase 1 (Homo sapiens) (O94782 whole entry, looked up): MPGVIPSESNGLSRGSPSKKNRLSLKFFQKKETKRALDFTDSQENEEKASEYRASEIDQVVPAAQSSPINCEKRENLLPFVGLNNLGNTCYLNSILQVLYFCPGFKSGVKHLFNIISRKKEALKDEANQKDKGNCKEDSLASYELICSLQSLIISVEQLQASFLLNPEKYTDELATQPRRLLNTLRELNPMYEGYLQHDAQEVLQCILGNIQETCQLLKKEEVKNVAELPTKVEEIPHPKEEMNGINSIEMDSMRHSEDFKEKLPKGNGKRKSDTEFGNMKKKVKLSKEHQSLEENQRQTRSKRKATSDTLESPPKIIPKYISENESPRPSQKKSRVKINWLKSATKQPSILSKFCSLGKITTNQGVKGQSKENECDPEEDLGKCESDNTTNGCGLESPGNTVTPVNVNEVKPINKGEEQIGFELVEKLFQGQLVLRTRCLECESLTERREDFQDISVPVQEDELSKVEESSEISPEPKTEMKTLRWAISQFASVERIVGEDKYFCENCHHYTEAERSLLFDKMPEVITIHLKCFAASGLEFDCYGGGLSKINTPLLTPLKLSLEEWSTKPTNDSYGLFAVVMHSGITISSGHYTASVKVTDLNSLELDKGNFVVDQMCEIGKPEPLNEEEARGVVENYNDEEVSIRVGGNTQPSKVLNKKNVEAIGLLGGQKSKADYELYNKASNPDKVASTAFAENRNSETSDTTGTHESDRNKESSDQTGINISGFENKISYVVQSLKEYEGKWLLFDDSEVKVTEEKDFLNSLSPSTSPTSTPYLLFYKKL
Outline: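 USP1/UAF1 complex (1nM) preincubated with compound 15 min at room temperature, then Ub-Rho substrate (150nM final) added. Fluorescence read kinetically at 480/540 nm, 6 reads every 60 seconds. Buffer: 50mM HEPES pH 7.8, 0.5mM EDTA, 0.1 mg/ml BSA, 1mM TCEP, 0.01% Tween-20.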

[15] = Primary qHTS for small molecule stabilizers of the endoplasmic reticulum resident proteome: Secreted ER Calcium Modulated Protein (SERCaMP) assay (AID 1508630); details: SH-SY5Y GLuc-SERCaMP (Gaussia luciferase released on ER calcium loss) secretion, thapsigargin, luminescence; series mostly up to 38.4 µM; further: on the % scale 0 is the no-effect control and ±100 the full control effect
Outline: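 The SH-SY5Y reporter protocol was run at 3 concentrations up to 38.3 uM (primary) or 11 concentrations (follow-up): 16 h compound, 100 nM thapsigargin for 4 h, then extracellular luciferase luminescence.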

[16] = molecular target: Cytochrome P450 3A4 (Homo sapiens) (UniProt P08684); experiment: qHTS Assay for Inhibitors and Substrates of Cytochrome P450 3A4 (AID 884); details: recombinant CYP3A4, Luciferin-PPXE luminescence; series mostly up to 57.1 µM; further: nearly all actives have a fitted effect of over 50% in size; further: potency means the concentration at half of the fitted maximal effect
Outline: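 Luminescent readout of luciferin produced by CYP3A4 (20 nM) dealkylation of Luciferin-PPXE, 25 uM (its KM). NADPH-driven reaction ran 60 min at RT after 10 min compound preincubation; data scaled to 57 uM ketoconazole as 100% inhibition.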

N#Cc1cccc(-c2cncnc2NCc2cccnc2)c1
active: Potency [3] 5.01 µM | Potency [11] 3.98 µM
inactive: Potency [1] > 11.4 µM | activity change, negative = inhibition [2] 13% | activity change, negative = inhibition [4] -3.61% | activity, negative = inhibition [5] 6.63% | Potency [6] > 46 µM | Potency [7] > 46 µM | Potency [8] | Potency [9] | Potency [10] | Potency [12] | Potency [13] | Potency [14] | outcome [15]

CN(C)c1ncc2nc(-c3ccc(Cl)cc3)c(=O)n(CCC#N)c2n1
inactive: activity change, negative = inhibition [2] 7.51% | activity change, negative = inhibition [4] 17.6% | activity, negative = inhibition [5] 17.6% | Potency [6] > 9.22 µM | Potency [7] > 46 µM | Potency [8] | Potency [9] | Potency [12] | Potency [13] | Potency [14] | outcome [15]

Clc1ccccc1-c1cc(NCc2ccccc2)ncn1
active: Potency [3] 3.98 µM | Potency [11] 7.94 µM | Potency [12] 25.1 µM
inactive: Potency [1] > 11.4 µM | activity change, negative = inhibition [2] 0.871% | activity change, negative = inhibition [4] 1.92% | activity, negative = inhibition [5] 4.36% | Potency [6] > 46 µM | Potency [7] > 46 µM | Potency [8] | Potency [16] | outcome [15]

CNc1ccnc(-c2cccc(NS(C)(=O)=O)c2)n1
inactive: activity change, negative = inhibition [2] 13.6% | activity change, negative = inhibition [4] 18.6% | activity, negative = inhibition [5] -1.8% | Potency [6] > 46 µM | Potency [7] > 46 µM | Potency [8] | Potency [9] | Potency [12] | Potency [13] | Potency [14] | outcome [15]

FC(F)(F)c1ccccc1-c1nc(NC2CC2)c2ccccc2n1
active: Potency [1] 6.53 µM | Potency [3] 0.398 µM | Potency [16] 3.16 µM | Potency [12] 14.1 µM
inactive: activity change, negative = inhibition [2] 3.67% | activity change, negative = inhibition [4] 8.57% | activity, negative = inhibition [5] 8.2% | Potency [6] > 46 µM | Potency [7] > 46 µM | Potency [8] | Potency [10] | Potency [14] | outcome [15]

O=c1c(-c2cccs2)nc2cnc(N3CCNCC3)nc2n1Cc1cccs1
inactive: Potency [1] > 11.4 µM | Potency [6] > 9.22 µM | Potency [7] > 46 µM | Potency [8] | Potency [9] | Potency [12] | Potency [13] | outcome [15]
active: Potency [3] 3.98 µM | Potency [16] 2.51 µM | Potency [11] 5.01 µM | Potency [14] 28.2 µM

COCCn1c(=O)c(CCc2ccccc2)nc2cnc(Nc3ccccc3)nc21
inactive: Potency [1] > 11.4 µM | activity change, negative = inhibition [2] 16.9% | activity change, negative = inhibition [4] 10.5% | Potency [6] > 9.22 µM | Potency [7] > 46 µM | Potency [8] | Potency [12] | Potency [13] | Potency [14] | outcome [15]
